± gives the standard deviation of the averaged measurements. Whole data set: some 33,000 sequences, median “E-score (dimensionless, -0.5 to 0.5)” near -0.049, cut for the highest 2% near 0.37. Many of the other results were omitted from the sample, so the highest values are more common in it than they were.
What follows are sequences tested on T1, PmTbr T-box DNA-binding domain (GST fusion) (assay: PBM E-score of 8-mer (E-score (dimensionless, -0.5 to 0.5)); Tbr is Tbrain of the sea star Patiria miniata (Pm) or the sea urchin Strongylocentrotus purpuratus (Sp); higher = stronger binding preference). Settings: the construct has about 5 more residues each side.
T1 sequence: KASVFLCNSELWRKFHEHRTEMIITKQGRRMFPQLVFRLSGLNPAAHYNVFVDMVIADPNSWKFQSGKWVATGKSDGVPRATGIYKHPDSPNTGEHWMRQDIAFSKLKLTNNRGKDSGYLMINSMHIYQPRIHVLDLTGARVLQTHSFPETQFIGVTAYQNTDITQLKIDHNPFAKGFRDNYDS
Protocol: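 Universal protein-binding microarray (Agilent AMADID 016060, 60-bp probes with a 35-bp variable region) incubated with 200 nM GST-fused Patiria miniata Tbr T-box DNA-binding domain (residues 272-466) in PBS pH 7.5. Scored for every ungapped 8-mer (given with its reverse complement) by the Universal PBM Analysis Suite as E-score (modified Wilcoxon-Mann-Whitney enrichment, range -0.5 to 0.5; >0.45 counts as bound) and Z-score of median probe intensity. Two replicate arrays (datasets 1 and 2).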
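Note: 200 nM protein in PBS on universal arrays averaged over duplicate arrays.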

Sequence | PBM E-score of 8-mer
CGAAGAGC | -0.116 ± 0.044
ATCTCACC | 0.409 ± 0.0061
CTGTCACC | 0.428 ± 0.013
AGGCGAGC | -0.25 ± 0.068
TGTCGACA | 0.371 ± 0.0078
GACGCGTA | 0.0611 ± 0.022
CACTTGGC | 0.236 ± 0.038
AACCTGTC | 0.30927 ± 0.00016
CAGGGTGC | 0.271 ± 0.036
AATCTAAA | -0.0399 ± 0.05
CGAATGGC | 0.0367 ± 0.0062
GATGGCGA | 0.1142 ± 0.00067
GCCAACAC | 0.354 ± 0.0042
CCACTTCG | 0.254 ± 0.028
CGCTCATA | -0.08565 ± 0.00083
AAGTGACC | 0.185 ± 0.041
CCTACCCC | -0.152 ± 0.039
AGATAGAT | -0.217 ± 0.015
ACGGTGTC | 0.26 ± 0.076
AACCCTGA | -0.108 ± 0.0053
CCCGACAG | 0.11 ± 0.0062
CAGGTGAG | 0.422 ± 0.007

Sequence | PBM E-score of 8-mer
ATCTGTGA | 0.282 ± 0.0073
ACGCGAAC | 0.203 ± 0.043
CCCCTAAG | -0.0688 ± 0.042
CAGATGTC | -0.0861 ± 0.049
ACTGTGAG | 0.22 ± 0.017
TCGTGTCA | 0.305 ± 0.0037
AACAGTGC | 0.0577 ± 0.058
CACACTCC | 0.402 ± 0.016
ATCACCCA | 0.276 ± 0.021
GGAGAGGA | -0.1 ± 0.0036
AGGTTATG | 0.0583 ± 0.03
AGTGACAG | 0.357 ± 0.0084
GAGCGCAC | -0.0637 ± 0.099
AGTGCGTC | -0.147 ± 0.029
GGCGAATA | 0.0105 ± 0.026
AGGTCTGG | 0.0461 ± 0.012
AAAGTGTA | 0.147 ± 0.057
CTGACAAA | 0.12 ± 0.038
AGCTGTGG | 0.0136 ± 0.075
CCCCTCGG | -0.194 ± 0.016
CCTCACCA | 0.141 ± 0.045
ATAGTGTG | 0.393 ± 0.033

Sequence | PBM E-score of 8-mer
ATAACAAA | -0.00818 ± 0.13
CCTCCACA | 0.233 ± 0.021
GCACAACA | 0.17 ± 0.013
CACCTGGA | 0.366 ± 0.025
CGCTCACC | 0.0475 ± 0.083
CCGCCCAA | -0.101 ± 0.091
ACTGCTGA | 0.181 ± 0.035
AGTGTTGG | 0.3857 ± 0.0032
CACCTCAA | 0.395 ± 0.022
GTGTTGAA | 0.4 ± 0.013
GCCACCAC | 0.122 ± 0.08
AGCCGACA | 0.165 ± 0.007
ACCACCAT | 0.1243 ± 0.0012
ATTGACAC | 0.412 ± 0.0065
AGACCTGA | -0.102 ± 0.055
AAGTGTCG | 0.44424 ± 0.0003
AAGTGCCG | 0.289 ± 0.025
AAAATTCT | -0.1 ± 0.051
ATCACGCA | 0.167 ± 0.0099
TCGCACCA | 0.44 ± 0.0079
AGGTGGGC | -0.0782 ± 0.065
AGGCGTTC | 0.0817 ± 0.053

Sequence | PBM E-score of 8-mer
ACACGTCT | 0.355 ± 0.021
GTGCTTGA | 0.00432 ± 0.026
CTCACCTA | 0.4081 ± 0.0035
CGTTCACA | 0.406 ± 0.012
CCTGGAAA | -0.133 ± 0.014
ATGCCAAC | 0.0888 ± 0.00082
ATGTGTCG | 0.402 ± 0.0094
AGCCATAG | -0.0194 ± 0.015
ACACATTA | 0.264 ± 0.008
GTGTCAGA | 0.3931 ± 0.00061
ATGGTGTA | 0.104 ± 0.021
CATTCTTA | -0.235 ± 0.007
ATGTGCGG | 0.0803 ± 0.028
TCGCTTCA | 0.177 ± 0.02
GTGAGAGA | 0.319 ± 0.015
GCAGGGGC | -0.193 ± 0.12
ATGACACC | 0.463 ± 0.0098
GCGTGTCA | 0.276 ± 0.034
CAACACCG | 0.3 ± 0.013
TCGCGAAA | 0.409 ± 0.025

Reference: the supplement of paper PMC4166925
